# Where “and” joins values, the source holds several entries; their conditions need not be identical. Equal values may be shown once. Records with an inconclusive call do not appear. A number with no mark means an inactive call. Calls of active or inactive are those of the source. The call rests on the fitted dose curve; in most records, active means well fitted antagonist curve with a large enough effect in the main read-out, with a control signal flat; inconclusive means small, poorly fitted or top-dose-only effect; inactive means no such curve, though single readings can be large or run the other way.
# Molecular target: Neuropeptide S receptor (Homo sapiens) (UniProt Q6W5P4)
# Sequence (Q6W5P4 whole entry, looked up): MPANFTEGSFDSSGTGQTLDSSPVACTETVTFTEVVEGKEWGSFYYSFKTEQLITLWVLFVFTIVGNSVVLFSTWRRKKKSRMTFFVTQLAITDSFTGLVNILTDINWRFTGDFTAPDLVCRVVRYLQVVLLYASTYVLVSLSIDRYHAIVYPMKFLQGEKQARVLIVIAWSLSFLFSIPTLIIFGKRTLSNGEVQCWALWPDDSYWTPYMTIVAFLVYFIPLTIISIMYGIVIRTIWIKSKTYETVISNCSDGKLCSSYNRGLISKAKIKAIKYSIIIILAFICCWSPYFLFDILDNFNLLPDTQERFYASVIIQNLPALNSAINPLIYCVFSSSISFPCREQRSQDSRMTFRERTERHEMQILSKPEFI
# Test: Confirmation Concentration-Response Assay for Antagonists of the Neuropeptide S Receptor: Calcium Signal Transduction, SAR for Probe
# Details: CHO-NPSR cells, NPS-induced calcium fluorescence, FDSS; series mostly up to 50.9 µM; activity change, negative = inhibition: at the top concentration
# Text: NIH Chemical Genomics Center [NCGC] NIH Molecular Libraries Probe Production centers Network [MLPCN] MLPCN Grant: X01-DA026210-01 Assay Submitter (PI): Heilig, Markus Alexander NCGC Assay Overview: Neuropeptide S receptor (NPSR), previously known as GPR154, is a recently de-orphanized G protein coupled receptor. Its endogenous ligand is the 20 amino acids peptide Neuropeptide S (NPS). […] NPS and its receptor are found in various tissues. Specifically they are highly expressed in brain areas that have been implicated in modulation of arousal, stress and anxiety. Central administration of NPS in mice produces an unusual profile of activity by inducing wakefulness and arousal, while at the same time suppressing anxiety. Therefore, NPSR may represent a novel drug target for the treatment of sleep and anxiety disorders. To identify NPSR antagonists, we developed a cell-based assay with transfected NPS receptor. NPS can stimulate the production of cAMP as well as release intracellular calcium in Chinese hamster ovary cells stably expressing NPS receptor. This change in intracellular calcium can be detected using a calcium indicator dye on a calcium imaging plate reader system (FDSS).
# NCGC Assay Protocol Summary: A Chinese hamster ovary (CHO) cell line stably expressing the NPS receptor (CHO-NPSR) was obtained from Dr. Heilig lab at NIAAA and maintained in F-12 Kaighn's media (Invitrogen, Carlsbad, CA, 21127) supplemented with 10 % FBS, 100 units/ml penicillin, 100 ug/ml streptomycin and 250 ug/ml geneticin at 37C, 5% CO2 in a humidified atmosphere. Before the assay, aliquots of cells were frozen and stored at -135C. The assay was performed on a FDSS-7000 kinetic plate reader in 1536-well format. For both agonist (1-220s) and antagonist (221-400s) phases, the maximums of kinetic fluorescence responses were converted separately into text files using the instrument's software data export utility. Data for agonist response were normalized to the controls for basal activity (DMSO only) and 100% activation (NPS). […] AC50 values were determined from concentration-response data modeled with the standard Hill equation. NPS 1536-well FDSS assay protocol: (1) Frozen CHO-NPSR cells were thaw, washed once with fresh media and resuspended in F-12 Kaighn's media supplemented with 10 % FBS, 100 units/ml penicillin and 100 ug/ml streptomycin. Cells were plated at 3 ul/well (1200 cells) to black, clear-bottom, tissue-culture treated 1536-well plates, and then cultured at 37C, 5 % CO2 for 16 to 30 hours. (2) Add 3 ul of calcium dye (from High Performance PBX Calcium Assay Kit, BD Biosciences). The calcium dye was prepared according to the manufactory's instruction. (3) Incubation at 37C, 5 % CO2 for 60 to 120 min. (4) Load plates to FDSS-7000. The following steps were performed on FDSS-7000. (5) Record fluorescent background (Ex 480 nm, Em 520-560 nm) for 10 s. (6) Add 23 nl/well of compound in DMSO solution. The final titration for each compound was between 0.6 nM and 46 uM. Record agonist response for 210 s. (7) Add 2 ul of stimulation reagent (1X HBSS buffer, 0.1% BSA, 60 nM NPS). Record antagonist response for 140 s. Keywords: MLSMR, MLPCN, NIH Roadmap, qHTS, NCGC, NPS, Neuropeptide S Antagonists
SMILES,Potency,"activity change, negative = inhibition"
Cc1c(P(=S)(c2ccccc2)c2ccccc2)[n+]2ccccc2n1Cc1ccccc1,1.74 µM (active),–
C=C1C(=O)O[C@@H]2C[C@@H](C)[C@@H]3C=CC(=O)[C@@]3(C)[C@@H](OC(=O)CC(=O)O[C@H]3[C@@H]4C(=C)C(=O)O[C@@H]4C[C@@H](C)[C@@H]4C=CC(=O)[C@]43C)[C@H]12,0.0891 µM (active),–
Cn1cc(P(=S)(c2ccccc2)c2ccccc2)c2ccccc21,–,-16.2%
S=P(c1ccccc1)(c1ccccc1)c1c[n+](Cc2ccccc2)c2ccccn12,6.93 µM (active),–
Cc1c(P(=S)(c2ccccc2)c2ccccc2)[n+]2ccccc2n1C,199 nM (active) and 251 nM (active) and 220 nM (active),–
Cc1c(P(=S)(c2ccccc2)c2ccccc2)[n+]2ccccc2n1CCc1ccccc1,1.38 µM (active),–
S=P(c1ccccc1)(c1ccccc1)c1cnc2ccccn12,12.3 µM (active),–
Cn1c(-c2ccccc2)c(P(=S)(c2ccccc2)c2ccccc2)c2ccccc21,–,7.11%
CCOC(=O)c1c(-n2c(C)cc(C=C3C(=O)NC(=S)NC3=O)c2C)sc2c1CCCC2,2 µM (active),–
Cc1c(P(=S)(c2ccccc2)c2ccccc2)[n+]2ccccc2n1CCCc1ccccc1,0.0552 µM (active),–
Cc1c(P(=S)(c2ccccc2)c2ccccc2)[n+]2ccccc2n1C/C=C/c1ccccc1,0.0438 µM (active),–
Cc1nc2ccccn2c1P(=S)(c1ccccc1)c1ccccc1,9.79 µM (active),–
CC(=O)Nc1cc([As](=O)(O)O)ccc1O,–,25.2% [at 19.3 µM]
C[C@H]1CCCC(=O)CCCCCc2cc(O)cc(O)c2C(=O)O1,–,10.8% [at 19.3 µM]
Cc1c(P(=S)(c2ccccc2)c2ccccc2)c2ccccc2n1C,–,-16.7%
C=C(C=O)C[C@@H]1C[C@H](O)C2OC3C[C@]4(C)OC5/C=C\CC6OC7C(CC=CCC6OC5CCCC4OC3CC2O1)OC1CC2OC3CC(=O)OC3C[C@@H](C)C[C@@]2(C)OC1C[C@@H]7C (stereo partly drawn),0.501 µM (active),–
CNc1ccc2oc(C[C@H]3O[C@@]4(CC[C@H]3C)O[C@H]([C@H](C)C(=O)c3ccc[nH]3)[C@H](C)C[C@H]4C)nc2c1C(=O)O,0.0158 µM (active),–
S=P(c1ccccc1)(c1ccccc1)c1c(-c2ccccc2)[nH]c2ccccc12,–,-14.5%

# — PubChem BioAssay AID2567 (National Center for Advancing Translational Sciences (NCATS), 2010)
